Data reported in the OligoGym collection.
Note: reference of the scale not given here.

Each sequence was assayed against NUP54 (assay: pooled miR-30 sensor sort-seq; sequence = guide strand). Details: shRNA.
In the case of TTGTTGTTTCAAATGCTGCTTG, the sensor-assay potency score (higher = more potent) is reported as 0.0156. With TAAATAACAACTTCTGTCTGAT the sensor-assay potency score (higher = more potent) was 0.552. For TAATGTAGTTTGCTGCTGCTGC, the sensor-assay potency score (higher = more potent) was 0.262. TACATTTACAGTAAGGGTCTGG showed a sensor-assay potency score (higher = more potent) of 0.14. For TTCTAGATCGTCTTTAATGATG, the sensor-assay potency score (higher = more potent) was -1.29. With TAACAGATCTGCATCTATGTAA the sensor-assay potency score (higher = more potent) was 0.386. TACAGATGTAGTTTGATTCTTT was tested, and the sensor-assay potency score (higher = more potent) was 0.197. Work on TTATATCTTCTAGATCGTCTTT yielded a sensor-assay potency score (higher = more potent) of -0.236. Sequence ATAAATAACAACTTCTGTCTGA has a sensor-assay potency score (higher = more potent) of 1.09. With TAAACCAGTACTAGTTCCCGTT the sensor-assay potency score (higher = more potent) was -0.284. Work on TTCCTGTTTGATTAGGACCTGT yielded a sensor-assay potency score (higher = more potent) of 0.0888.

What follows are sequences tested against NUTF2 in the same assay as above. Details: shRNA.
TTCTCCTTCACTTCTTTGGGTT was tested, and the sensor-assay potency score (higher = more potent) was -0.477. TGCAACTAGTCTAGCATCCAAA was tested, and the sensor-assay potency score (higher = more potent) was -1.42. With TTCTTTAATAGGAACATCTGGT the sensor-assay potency score (higher = more potent) was -0.647. For TTTTGCATTACTTAAGTCTTTC, the sensor-assay potency score (higher = more potent) was -0.669. Sequence TTTAATAGGAACATCTGGTGGA has a sensor-assay potency score (higher = more potent) of 0.705. TAGTAATGTTGAATGAAGCTGG gave a sensor-assay potency score (higher = more potent) of 0.656. TACAACACAAACTTCTCCCGTC gave a sensor-assay potency score (higher = more potent) of 0.549. For TATCATTATCAAATAACTGGTA, the sensor-assay potency score (higher = more potent) was 0.126. TAATAGGAACATCTGGTGGAAC gave a sensor-assay potency score (higher = more potent) of -1.27. In the case of TTAATAGGAACATCTGGTGGAA, the sensor-assay potency score (higher = more potent) is reported as -0.0861. TACTAGAGCAACTTGTCAGTAG showed a sensor-assay potency score (higher = more potent) of 0.355.

Each sequence was assayed against NXF3 in the same assay as above. Details: shRNA.
Sequence TTACAGGTTGGTAACCTCTTGT has a sensor-assay potency score (higher = more potent) of 0.125. Sequence TGCATCTCCATCTTGCTGCTGA has a sensor-assay potency score (higher = more potent) of -0.136. TGCTCTTCTTTGAACAACTTGA was tested, and the sensor-assay potency score (higher = more potent) was -0.684. TTCATAGTGAAACTCAACTGGG showed a sensor-assay potency score (higher = more potent) of -0.55. Work on TTATCTGCTCCACCTTTTCTGA yielded a sensor-assay potency score (higher = more potent) of -1.35. Sequence TTCTTCAACATCTCAGATCCAA has a sensor-assay potency score (higher = more potent) of 0.0512. AATCTTGCCACTGACATTCTTC gave a sensor-assay potency score (higher = more potent) of -0.451. TTGCTCTTCTTTGAACAACTTG gave a sensor-assay potency score (higher = more potent) of -0.818. With TAATTTGGGGAACAATTCCAGG the sensor-assay potency score (higher = more potent) was -1.33. With TTGACAAAGATTGATATCTTTT the sensor-assay potency score (higher = more potent) was -1.25. In the case of TTTTCTGACTTCAGCTCCCTGT, the sensor-assay potency score (higher = more potent) is reported as -0.506. In the case of TTGAACAACTTGATCAGTGTGA, the sensor-assay potency score (higher = more potent) is reported as 0.976.

These sequences were tested against NXF5 in the same assay as above. Details: shRNA.
With TACATAGGCAGACTGGTCCGAG the sensor-assay potency score (higher = more potent) was -0.391. TTCGTGGACATTTTGTGTGCTT gave a sensor-assay potency score (higher = more potent) of -0.318. TTACATAGGCAGACTGGTCCGA showed a sensor-assay potency score (higher = more potent) of 0.61. TACAGTTTGTTGTTGCACAAGT was tested, and the sensor-assay potency score (higher = more potent) was -0.398. TTTTGTGTGCTTTAGCAGCTTC showed a sensor-assay potency score (higher = more potent) of 0.239. TTTCTTTCAGTGATCTTCAGGG showed a sensor-assay potency score (higher = more potent) of 0.16.
